Test [1] is described as follows: ATG_GLI_CIS: Attagene CIS-FACTORIAL HepG2 Assay for human Zinc Finger Protein GLI1 (AID 2282945). The note with it: HepG2, Attagene cis-factorial reporter mRNA, GLI element; actives raise or lower the signal. The gist of the method: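 HepG2 cells transiently transfected with cis-promoter multiplexed reporter units report endogenous transcription factor activity. After 24 h chemical exposure, reporter mRNA was quantified by RT-PCR, 6-FAM labelling, HpaI digestion and capillary electrophoresis, with bidirectional fitting against DMSO.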

Test [2] in a line: ATG_GRE_CIS: Attagene CIS-FACTORIAL HepG2 Assay for human Glucocorticoid Response Elements (GRE) (AID 2282947). The note with it: HepG2 GRE cis-reporter, Attagene multiplex mRNA; actives raise or lower the signal. The method in brief:
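Cells (HepG2) bearing transfected cis-promoter reporter transcription units were treated with chemical for 24 hours. Reporter mRNA was measured via RT-PCR with capillary electrophoresis, and activity was fitted in both directions relative to DMSO.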

The nature of test [3]: ATG_ISRE_CIS: Attagene CIS-FACTORIAL HepG2 Assay for human Interferon Regulatory Factor 1 (IRF1) binding to an Interferon-Stimulated Response Element (ISRE) (AID 2282948). The settings on record: HepG2 ISRE cis-reporter (Attagene), mRNA transcription readout; actives raise or lower the signal. The gist of the method:
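Uses HepG2 liver cells transfected with cis-regulated reporters and measures mRNA 24 h post-dosing through RT-PCR, primer-extension labelling and capillary electrophoresis, with DMSO as negative control.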

Test [4] is described as follows: ATG_M_32_CIS: Attagene CIS-FACTORIAL HepG2 Assay for M32 Transcription Factor (Internal Marker) (AID 2282949).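 Note: background control marker of the multiplexed CIS panel rather than a real target.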 The settings on record: HepG2 Attagene cis-factorial M32 reporter, mRNA; actives raise or lower the signal. The method in brief:
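HepG2 transfectants (cis-regulated reporter transcription units) dosed 24 h. Reporter mRNA by RT-PCR plus CE, analysed as gain or loss relative to DMSO.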

A short description of test [5]: ATG_M_06_CIS: Attagene CIS-FACTORIAL HepG2 Assay for M06 Transcription Factor (Internal Marker) (AID 2282950). The note with it: HepG2 Attagene CIS-FACTORIAL M06 internal marker reporter; actives raise or lower the signal. The gist of the method: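 HepG2 cells transiently transfected with cis-regulated multiple reporter transcription units were exposed to chemical for 24 h; reporter mRNA was quantified by RT-PCR, 6-FAM primer labelling, HpaI digestion and capillary electrophoresis, fitted bidirectionally against DMSO.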

In test [6] the target is Hypoxia-inducible factor 1-alpha (Homo sapiens) (UniProt Q16665). The test is described as follows: ATG_HIF1a_CIS: Attagene CIS-FACTORIAL HepG2 Assay for human Hypoxia Inducible Factor 1 (HIF1A) (AID 2282951). The note with it: HepG2 Attagene cis-factorial HIF1a reporter transcription; actives raise or lower the signal. The gist of the method:
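Endogenous-TF cis reporter readout, human HepG2 cells, 24 h incubation; mRNA detected via RT-PCR and capillary electrophoresis fluorescence; DMSO-normalised bidirectional fitting.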

Test [7] concerns the target Hepatocyte nuclear factor 6 (Homo sapiens) (UniProt Q9UBC0). The test is described as follows: ATG_HNF6_CIS: Attagene CIS-FACTORIAL HepG2 Assay for human Hepatocyte Nuclear Factor 6 (HNF6) (AID 2282952). The settings on record: HepG2 Attagene cis-factorial HNF6 reporter transcription; actives raise or lower the signal. The method in brief: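 Readout: fluorescent reporter-transcript fragments resolved by capillary electrophoresis after RT-PCR, reflecting endogenous factor activity in transfected HepG2. Exposure 24 h. Gain or loss of signal fitted bidirectionally against DMSO.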

For test [8], the target named is Heat shock factor protein 1 (Homo sapiens) (UniProt Q00613). As to the kind of experiment: ATG_HSE_CIS: Attagene CIS-FACTORIAL HepG2 Assay for human Heat Shock Transcription Factor 1 (HSE) (AID 2282953). The note with it: HepG2 HSE cis-reporter, Attagene RNA transcription; actives raise or lower the signal. The method in brief: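 HepG2 cells transiently transfected with multiple reporter transcription units under cis-regulatory promoter control, measuring endogenous transcription factor activity. After 24 h chemical exposure, reporter mRNA quantified by RT-PCR, fluorescent labelling, HpaI digestion and capillary electrophoresis; bidirectional fit versus DMSO.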

Test [9] is described as follows: ATG_MRE_CIS: Attagene CIS-FACTORIAL HepG2 Assay for human Metal Responsive Element (MRE) (AID 2282954). The note with it: HepG2 MRE cis-reporter transcription, Attagene multiplex; actives raise or lower the signal. The method in brief:
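Cells were transfected with cis-promoter reporter transcription units, then dosed for 24 h. RNA was reverse-transcribed, amplified, fluorescently labelled and resolved by capillary electrophoresis, and activity was fitted in both directions relative to DMSO.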

Test [10] can be described thus: ATG_PBREM_CIS: Attagene CIS-FACTORIAL HepG2 Assay for human Phenobarbital-responsive Enhancer Module (PBREM) (AID 2282955). The note with it: HepG2 PBREM cis-reporter, Attagene multiplexed transcription; actives raise or lower the signal. The gist of the method: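 Readout: reporter mRNA, fluorescent RT-PCR fragments separated by capillary electrophoresis. System: HepG2 transiently transfected with cis-regulated reporter units. Exposure: 24 h. Analysis: bidirectional, DMSO baseline.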

Test [11] concerns the target Paired box protein Pax-6 (Homo sapiens) (UniProt P26367). As to the kind of experiment: ATG_Pax6_CIS: Attagene CIS-FACTORIAL HepG2 Assay for human Paired Box 6 (PAX6) (AID 2282956). The note with it: HepG2 CIS-FACTORIAL PAX6 reporter transcription, RNA readout; actives raise or lower the signal. The method in brief:
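DMSO-referenced bidirectional fits of reporter mRNA fluorescence; HepG2 with transient cis-promoter MRTUs, 24 h post-dose, RT-PCR plus capillary electrophoresis detection.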

A short description of test [12]: ATG_PXRE_CIS: Attagene CIS-FACTORIAL HepG2 Assay for human Pregnane X Receptor Element (PXRE) (AID 2282957). The settings on record: HepG2 Attagene CIS-FACTORIAL PXRE reporter, mRNA; actives raise or lower the signal. The method in brief: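 Read-out: fluorescence of reporter-specific RT-PCR products resolved by capillary electrophoresis, fitted bidirectionally relative to DMSO. Human HepG2 liver cells carried transfected cis-promoter reporter units and were exposed to chemicals for 24 h.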

Test [13] is described as follows: ATG_PPRE_CIS: Attagene CIS-FACTORIAL HepG2 Assay for human Peroxisome Proliferator-activated Response Element (PPRE) (AID 2282958). The note with it: HepG2 PPRE cis-element reporter, Attagene transcription factor profiling; actives raise or lower the signal. The gist of the method:
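After human HepG2 hepatoma cells were transiently transfected with cis-promoter reporter constructs, they were exposed to test chemicals for 24 hours. Reporter RNA was then reverse-transcribed, PCR-amplified, FAM-labeled, HpaI-digested and quantified by capillary electrophoresis.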

The nature of test [14]: ATG_RORE_CIS: Attagene CIS-FACTORIAL HepG2 Assay for human RAR-related Orphan Receptor Element (RORE) (AID 2282959). The settings on record: HepG2 Attagene cis-factorial RORE reporter, mRNA; actives raise or lower the signal. The method in brief: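 Measured here: transcript induction of a cis-regulated reporter in HepG2 cells transiently transfected via FuGene 6. After 24 h, RNA was processed by RT-PCR and fluorescent capillary electrophoresis; DMSO defined baseline activity.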

A short description of test [15]: ATG_Sox_CIS: Attagene CIS-FACTORIAL HepG2 Assay for human SRY-box transcription factor (SOX) (AID 2282960). The settings on record: HepG2 Attagene cis-factorial SOX reporter, mRNA; actives raise or lower the signal. The gist of the method:
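Using transiently transfected HepG2 cells, reporter transcription driven by cis elements was assessed 24 h after dosing. Signal was fluorescence of capillary-separated RT-PCR products, with DMSO defining baseline activity.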

The target of test [16] is Transcription factor Sp1 (Homo sapiens) (UniProt P08047). As to the kind of experiment: ATG_Sp1_CIS: Attagene CIS-FACTORIAL HepG2 Assay for human Specificity Protein 1 (Sp1) (AID 2282961). The settings on record: HepG2 Sp1 cis-reporter transcription, actives raise or lower the signal. The gist of the method:
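After transient transfection of HepG2 cells with cis-promoter reporter units and 24 h chemical treatment, reporter transcripts were quantified by RT-PCR and capillary electrophoresis fluorescence. Gain- and loss-of-signal fitted against DMSO.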

A short description of test [17]: ATG_SREBP_CIS: Attagene CIS-FACTORIAL HepG2 Assay for human Sterol Regulatory Element Binding (SREBP) (AID 2282962). The settings on record: HepG2 Attagene cis-factorial SREBP reporter, mRNA; actives raise or lower the signal. The gist of the method:
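In this cis-format assay, HepG2 liver cells express reporters controlled by promoter elements responsive to native transcription factors. Exposure lasts 24 h; reporter mRNA fluorescence from capillary electrophoresis gives the signal, fitted bidirectionally against DMSO.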

The target in test [18] is Signal transducer and activator of transcription 3 (Homo sapiens) (UniProt P40763). The test is described as follows: ATG_STAT3_CIS: Attagene CIS-FACTORIAL HepG2 Assay for human Signal Transducer and Activator of Transcription 3 (STAT3) (AID 2282963). The note with it: HepG2, Attagene cis-factorial STAT3 reporter transcription; actives raise or lower the signal. The method in brief:
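HepG2, MRTU-transfected, 24 h dosing. RNA → RT → PCR → FAM label → HpaI → CE. Bidirectional fit vs DMSO.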

A short description of test [19]: ATG_TA_CIS: Attagene CIS-FACTORIAL HepG2 Assay for human TA Basal Promoter (AID 2282964). The settings on record: HepG2 Attagene CIS-factorial TA basal promoter reporter; actives raise or lower the signal. The gist of the method:
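HepG2 cells transiently transfected with multiplexed cis-promoter reporter units, dosed 24 h. Reporter mRNA measured by RT-PCR, 6-FAM labelling, HpaI digestion and capillary electrophoresis; bidirectional fit versus DMSO baseline, serving as background control.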

For test [20], the target named is Bile acid receptor (Homo sapiens) (UniProt Q96RI1). The test is described as follows: ATG_IR1_CIS: Attagene CIS-FACTORIAL HepG2 Assay for human Nuclear Receptor Subfamily 1 Group H Member 4 (NR1H4), IR1 submotif (AID 2282946). The note with it: IR1 reporter transcription, actives raise or lower the signal. The method in brief:
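Readout: reporter transcript levels by RT-PCR with fluorescent capillary electrophoresis, from HepG2 cells transiently transfected with multiplexed cis-regulated reporters and dosed 24 h. Gain- or loss-of-signal fitted versus DMSO negative control.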

Active and inactive are the calls of the source. Rule for the calls: active = hit-call score of the fitted dose curve at least 0.9, where 1 is the maximum; inactive = score below 0.9.

Chain of Signal transducer and activator of transcription 3 (Homo sapiens) (P40763 whole entry, looked up): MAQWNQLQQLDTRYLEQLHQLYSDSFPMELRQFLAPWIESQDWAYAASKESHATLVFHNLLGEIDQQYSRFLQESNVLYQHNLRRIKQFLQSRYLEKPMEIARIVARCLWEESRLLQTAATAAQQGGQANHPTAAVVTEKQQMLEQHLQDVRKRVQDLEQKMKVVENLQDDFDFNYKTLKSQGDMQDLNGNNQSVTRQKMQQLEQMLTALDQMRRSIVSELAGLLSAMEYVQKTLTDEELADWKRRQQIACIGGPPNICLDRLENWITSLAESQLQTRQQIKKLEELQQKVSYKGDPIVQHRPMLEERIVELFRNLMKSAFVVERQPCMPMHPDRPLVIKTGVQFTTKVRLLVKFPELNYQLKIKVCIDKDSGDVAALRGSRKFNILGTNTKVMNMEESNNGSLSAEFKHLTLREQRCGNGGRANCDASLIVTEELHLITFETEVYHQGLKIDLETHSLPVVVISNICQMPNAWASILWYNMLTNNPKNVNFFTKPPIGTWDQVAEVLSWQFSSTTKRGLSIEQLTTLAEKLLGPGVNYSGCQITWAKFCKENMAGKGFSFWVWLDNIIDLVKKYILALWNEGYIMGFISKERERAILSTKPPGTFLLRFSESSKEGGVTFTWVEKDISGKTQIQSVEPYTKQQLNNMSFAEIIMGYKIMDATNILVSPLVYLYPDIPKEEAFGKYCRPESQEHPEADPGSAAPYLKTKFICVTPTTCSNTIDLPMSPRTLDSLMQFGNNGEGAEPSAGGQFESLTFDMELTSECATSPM
Chain of Hepatocyte nuclear factor 6 (Homo sapiens) (Q9UBC0 whole entry, looked up, the tested form may be a part): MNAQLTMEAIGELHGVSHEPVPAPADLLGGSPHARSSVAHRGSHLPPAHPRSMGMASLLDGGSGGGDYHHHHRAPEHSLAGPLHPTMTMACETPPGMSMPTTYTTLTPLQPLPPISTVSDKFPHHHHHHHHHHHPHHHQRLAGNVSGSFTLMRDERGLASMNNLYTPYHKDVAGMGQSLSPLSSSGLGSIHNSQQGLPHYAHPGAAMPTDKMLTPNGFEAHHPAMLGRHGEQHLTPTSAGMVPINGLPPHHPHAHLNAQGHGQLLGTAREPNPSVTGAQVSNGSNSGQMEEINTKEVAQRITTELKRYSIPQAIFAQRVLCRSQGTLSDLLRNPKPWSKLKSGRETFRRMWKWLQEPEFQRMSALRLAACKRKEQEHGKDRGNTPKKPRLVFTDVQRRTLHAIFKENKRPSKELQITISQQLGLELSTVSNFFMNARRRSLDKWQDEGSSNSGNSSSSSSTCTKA
Chain of Bile acid receptor (Homo sapiens) (Q96RI1 whole entry, looked up): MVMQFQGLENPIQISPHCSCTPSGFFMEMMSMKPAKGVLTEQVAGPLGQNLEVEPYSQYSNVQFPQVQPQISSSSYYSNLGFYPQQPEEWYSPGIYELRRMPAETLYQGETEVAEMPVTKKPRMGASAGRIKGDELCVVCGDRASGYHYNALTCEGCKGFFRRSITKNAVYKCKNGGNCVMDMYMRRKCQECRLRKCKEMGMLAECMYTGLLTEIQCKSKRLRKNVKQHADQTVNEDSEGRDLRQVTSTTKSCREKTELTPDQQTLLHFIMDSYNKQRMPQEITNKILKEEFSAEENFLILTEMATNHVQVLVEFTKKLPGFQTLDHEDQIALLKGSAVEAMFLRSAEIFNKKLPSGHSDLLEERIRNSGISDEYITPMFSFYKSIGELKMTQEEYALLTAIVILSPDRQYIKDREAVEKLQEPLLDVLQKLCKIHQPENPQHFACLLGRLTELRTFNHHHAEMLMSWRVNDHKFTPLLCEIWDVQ
Chain of Transcription factor Sp1 (Homo sapiens) (P08047 whole entry, looked up): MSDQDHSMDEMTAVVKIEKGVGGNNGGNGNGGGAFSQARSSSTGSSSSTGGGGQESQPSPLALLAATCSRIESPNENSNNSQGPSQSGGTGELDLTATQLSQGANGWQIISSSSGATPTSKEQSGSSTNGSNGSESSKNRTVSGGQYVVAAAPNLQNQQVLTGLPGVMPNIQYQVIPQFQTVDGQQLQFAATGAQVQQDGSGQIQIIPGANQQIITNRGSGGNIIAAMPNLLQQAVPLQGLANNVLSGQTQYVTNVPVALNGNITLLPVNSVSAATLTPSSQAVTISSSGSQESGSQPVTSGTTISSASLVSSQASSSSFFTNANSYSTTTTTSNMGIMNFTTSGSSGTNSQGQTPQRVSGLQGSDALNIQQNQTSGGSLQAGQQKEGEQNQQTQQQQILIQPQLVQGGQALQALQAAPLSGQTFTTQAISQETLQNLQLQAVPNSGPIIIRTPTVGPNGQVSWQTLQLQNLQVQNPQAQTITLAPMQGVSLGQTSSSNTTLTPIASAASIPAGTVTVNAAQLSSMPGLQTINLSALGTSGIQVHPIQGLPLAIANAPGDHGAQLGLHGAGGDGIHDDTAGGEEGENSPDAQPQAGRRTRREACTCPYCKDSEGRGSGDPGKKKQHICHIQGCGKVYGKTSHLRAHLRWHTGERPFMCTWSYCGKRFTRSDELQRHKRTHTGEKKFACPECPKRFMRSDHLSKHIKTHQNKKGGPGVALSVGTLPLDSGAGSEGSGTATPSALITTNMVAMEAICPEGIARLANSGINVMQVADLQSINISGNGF
Chain of Hypoxia-inducible factor 1-alpha (Homo sapiens) (Q16665 whole entry, looked up): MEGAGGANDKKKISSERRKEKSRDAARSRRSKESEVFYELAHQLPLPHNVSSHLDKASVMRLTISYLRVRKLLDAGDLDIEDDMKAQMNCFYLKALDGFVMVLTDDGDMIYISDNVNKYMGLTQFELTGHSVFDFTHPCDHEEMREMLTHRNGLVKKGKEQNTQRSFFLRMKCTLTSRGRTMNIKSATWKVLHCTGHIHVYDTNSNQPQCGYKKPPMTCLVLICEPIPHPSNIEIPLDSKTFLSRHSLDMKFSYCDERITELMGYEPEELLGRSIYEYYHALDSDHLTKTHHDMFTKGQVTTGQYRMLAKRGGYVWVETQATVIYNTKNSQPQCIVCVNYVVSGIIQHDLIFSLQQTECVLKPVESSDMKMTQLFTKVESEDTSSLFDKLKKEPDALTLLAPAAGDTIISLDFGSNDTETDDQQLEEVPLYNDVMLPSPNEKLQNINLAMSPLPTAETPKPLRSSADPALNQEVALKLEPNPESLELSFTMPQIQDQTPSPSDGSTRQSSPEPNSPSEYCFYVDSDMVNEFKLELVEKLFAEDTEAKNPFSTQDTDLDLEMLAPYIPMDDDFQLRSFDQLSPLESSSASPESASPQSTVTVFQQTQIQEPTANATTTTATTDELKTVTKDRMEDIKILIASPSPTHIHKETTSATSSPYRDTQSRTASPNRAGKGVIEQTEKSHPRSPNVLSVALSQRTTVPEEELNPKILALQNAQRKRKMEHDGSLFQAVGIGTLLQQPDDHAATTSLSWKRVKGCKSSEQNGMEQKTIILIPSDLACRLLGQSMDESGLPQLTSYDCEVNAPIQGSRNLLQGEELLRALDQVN
Chain of Heat shock factor protein 1 (Homo sapiens) (Q00613 whole entry, looked up): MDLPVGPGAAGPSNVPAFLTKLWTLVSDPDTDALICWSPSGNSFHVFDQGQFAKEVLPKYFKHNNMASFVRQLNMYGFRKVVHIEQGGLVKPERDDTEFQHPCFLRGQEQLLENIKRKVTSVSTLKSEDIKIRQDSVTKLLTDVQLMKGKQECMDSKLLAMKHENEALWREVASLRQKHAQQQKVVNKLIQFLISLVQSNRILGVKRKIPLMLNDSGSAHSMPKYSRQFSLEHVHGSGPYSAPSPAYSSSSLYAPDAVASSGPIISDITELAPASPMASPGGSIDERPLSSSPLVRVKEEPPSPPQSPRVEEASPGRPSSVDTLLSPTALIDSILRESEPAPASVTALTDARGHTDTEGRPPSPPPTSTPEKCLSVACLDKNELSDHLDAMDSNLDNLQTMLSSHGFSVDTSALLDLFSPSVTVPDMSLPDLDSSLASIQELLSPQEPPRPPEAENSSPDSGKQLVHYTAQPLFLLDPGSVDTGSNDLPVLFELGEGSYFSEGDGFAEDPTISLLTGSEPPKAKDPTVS
Chain of Paired box protein Pax-6 (Homo sapiens) (P26367 whole entry, looked up): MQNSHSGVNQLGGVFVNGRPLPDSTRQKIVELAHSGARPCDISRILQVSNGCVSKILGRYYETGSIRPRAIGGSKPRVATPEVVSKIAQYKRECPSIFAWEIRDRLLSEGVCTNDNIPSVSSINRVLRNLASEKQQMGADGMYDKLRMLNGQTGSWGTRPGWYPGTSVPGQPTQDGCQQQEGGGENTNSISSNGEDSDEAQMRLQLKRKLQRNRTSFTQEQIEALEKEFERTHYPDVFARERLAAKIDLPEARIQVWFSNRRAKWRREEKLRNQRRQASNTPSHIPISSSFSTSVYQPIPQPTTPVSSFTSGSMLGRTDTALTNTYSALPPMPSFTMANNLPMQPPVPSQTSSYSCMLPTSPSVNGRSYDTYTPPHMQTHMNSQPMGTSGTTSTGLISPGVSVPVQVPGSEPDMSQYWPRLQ

Regarding `CC/C=C\CCOC(=O)c1ccccc1O`, the compound was classed as inactive in test [1], in test [2], in test [3], in [4], in test [5] and in [6]. The compound was classed as inactive in test [7], in test [8], in [9], in [10], in test [11] and in [12]. Also, the call in test [13], in test [14], in test [15], in test [16], in [17] and in test [18] was inactive. The result in [19] was inactive.

By AC50 is commonly meant the concentration at which the activity in the assay is half-maximal. Take `CC(C)c1ccc2ncccc2c1`: the outcome in test [1], in test [20], in [3], in test [4], in [5] and in [7] was inactive. The result in test [8], in test [9], in test [10], in test [11], in [14] and in test [16] was inactive. The compound was called inactive in test [17], in test [18] and in [19]. Moreover, the AC50 in test [12] is 27.9 µM (active).

In the case of `CC1=CC(C)C(C=O)CC1` (configuration not stated), the call in test [1], in test [2], in test [3], in [4], in test [5] and in test [6] was inactive. Besides, the compound was classed as inactive in [7], in test [8], in test [9], in test [10], in test [11] and in test [13]. In addition, the outcome in test [14], in test [16], in test [17], in test [18] and in [19] was inactive. For the same compound, the AC50 in test [12] was 27.7 µM (active).

With `OCCCc1ccccc1`, the compound was called inactive in test [1], in [2], in test [3], in test [4], in test [5] and in test [6]. Besides, the result in [7], in [8], in test [9], in test [10], in test [11] and in test [12] was inactive. The call in test [13], in test [15], in [16], in [17], in test [18] and in [19] was inactive.

`Oc1c(Cl)cc(Cl)c(Cl)c1Cl`: the compound was classed as inactive in test [1], in test [20], in test [3], in test [4], in test [5] and in test [6]. The compound was called inactive in [15], in test [16] and in [18]. Moreover, the concentration at half-maximal activity (AC50) in [7] is 51.7 µM (active); in test [9], 70.8 µM (active); in [11], 82.6 µM (active); in [12], 26.5 µM (active); in [13] it was 21.9 µM (active); in test [19], 61.5 µM (active).

With `CC=C(C)C(C)=O`, the compound was called inactive in test [1], in [2], in test [3], in test [4], in test [5] and in test [6]. In addition, the compound was called inactive in [7], in [8], in test [9], in test [10], in test [11] and in test [13]. Further, the outcome in test [14], in test [15], in test [16], in [17], in test [18] and in test [19] was inactive. For the same compound, the AC50 in [12] is 8.49 µM (active).

For `CCC(C)C(=O)OC` (configuration not stated), the call in test [1], in test [20], in test [3], in test [4], in test [5] and in test [6] was inactive. Further, the call in [7], in test [8], in test [11], in test [12], in test [13] and in test [14] was inactive. The compound was called inactive in test [15], in test [16], in [17], in test [18] and in test [19].

For the origin of these results see PubChem BioAssay (EPA / NIEHS).
